Source: PubChem (National Center for Advancing Translational Sciences (NCATS))
Only some compounds are listed: those with a hit (about 19% of all), similar ones and a draw of the others.
TDP1 cell CPT – qHTS for Inhibitors of human tyrosyl-DNA phosphodiesterase 1 (TDP1): qHTS in cells in presence of CPT; chicken DT40 Tdp1-/-;hTDP1 cells + 20 nM CPT, ATP luminescence, 48 h; Potency, µM (doses to about 46.2 µM), for the others: at the highest dose activity change, negative = growth inhibition, usual class: inhibitors; AID 686979, 2013; 12% of 420,000 active; further: potency means the concentration at half of the fitted maximal effect; nearly all actives have a fitted effect of over 55% in size
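Cell growth measured by CellTiter-Glo luminescence after a minimum 48 h, 37 C compound exposure with 20 nM CPT in Tdp1-knockout DT40 cells stably expressing hTDP1, seeded 400/well; qHTS titration format.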
IL1B secr inh – qHTS for Inhibitors of Inflammasome Signaling: IL-1-beta AlphaLISA Primary Screen; THP-1 LPS/ATP IL-1B secretion, AlphaLISA, 16 h; active compounds read low; activity change, % at 57.5 µM; 4.7% of 360,000 active; AID 743279, 2014; in the data active means activity change below about -50%; inconclusive means mostly about -30% to -49%
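Secreted IL-1B measured by AlphaLISA bead assay after 16 h compound exposure of THP-1 cells; compounds (final up to 57.5 uM) added 1 h before LPS (250 ng/mL) and ATP (1.25 mM) stimulation; lower signal means less secretion.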
TDP1 cell noCPT – qHTS for Inhibitors of human tyrosyl-DNA phosphodiesterase 1 (TDP1): qHTS in cells in absence of CPT. DT40 Tdp1-/- hTDP1 cells, no CPT, ATP luminescence, 48 h. Potency, µM (highest dose often 46.2 µM), for inactives: at the top dose activity change, negative = growth inhibition, usual class: inhibitors. 15% of 420,000 active. AID 686978, 2013; further: potency means the concentration at half of the fitted maximal effect; nearly all actives have a fitted effect of over 55% in size
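A cellular qHTS used chicken DT40 cells lacking endogenous Tdp1 but carrying stably transfected human TDP1. Compounds were applied without camptothecin, and cell growth kinetics were judged by ATP-dependent luminescence after ≥48 hr.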
HT1080 IDH1KD tx – qHTS for induction of synthetic lethality in tumor cells producing 2HG: qHTS for the HT-1080-IDH1KD cell line; HT-1080 IDH1 knockdown viability, ATP luminescence, 48 h; 2% of 360,000 active; Potency, µM (series often up to 46.1 µM), for the others: top-dose activity, negative = toxicity, actives largely listed as cytotoxic;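 further: potency means the concentration at half of the fitted maximal effect; 0% = DMSO wells and -100% = cell-free medium wells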
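Luminescent ATP read-out (CellTiter-Glo, 10 min at room temperature) after 48 h compound exposure at 37 °C gave viability of IDH1-knockdown HT-1080 cells. Activity was normalised to DMSO and cell-free wells, then fitted as concentration-response curves.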
HT1080-NT tox – qHTS for induction of synthetic lethality in tumor cells producing 2HG: qHTS for the HT-1080-NT fibrosarcoma cell line; HT-1080-NT fibrosarcoma viability, CellTiter-Glo ATP luminescence, 48 h; Potency, µM (top dose mostly 46.1 µM), for the others: at the top dose activity, negative = less viability, most hits filed as cytotoxic; 1.6% of 360,000 active; AID 686970, 2013;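 further: NT is the 2HG producing partner of a matched IDH1 knockdown line; potency means the concentration at half of the fitted maximal effect; 0% = DMSO-treated cells and -100% = media-only wells without cells; nearly all actives have a fitted effect of over 55% in size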
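Toxicity toward the 2HG-producing NT line was scored as %Activity, normalised to DMSO and no-cell wells, from CellTiter-Glo luminescence after 48 hours' treatment.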
ELG1 DNA repair – qHTS screen for small molecules that inhibit ELG1-dependent DNA repair in human embryonic kidney (HEK293T) cells expressing luciferase-tagged ELG1; HEK293T ELG1-luciferase reporter, luminescence, 16 h; DNA damage induced by 5-fluorouridine; Potency, µM (doses to about 46.1 µM), for the others: top-dose activity change, negative = inhibition, hits mostly inhibitors; 2.3% of 330,000 active; AID 504467, 2011; further: potency means the concentration at half of the fitted maximal effect; nearly all actives have a fitted effect of over 55% in size
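Overnight (16 hr) co-exposure of 2,000 cells/well to 5-fluorouridine and compound at 37 °C preceded detection. Luciferase was quantified via ONE-Glo luminescence; loss of signal denotes inhibition.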
* hit, by the source's call; i = inactive; ? = inconclusive; / = no result given; [ ] = dose if it differs, or a comment. Unless noted, the call rests on the fitted dose curve; in most records, active means well fitted curve in the direction sought with a large enough effect; inconclusive means small, poorly fitted or top-dose-only effect, or another doubt; inactive means no such curve, though single readings can be large; an effect the other way counts as inactive or inconclusive. Unless noted, on the % scale 0 is the no-effect control and ±100 the full control effect.

SMILES | TDP1 cell CPT | IL1B secr inh | TDP1 cell noCPT | HT1080 IDH1KD tx | HT1080-NT tox | ELG1 DNA repair
Cc1cc(C)nc(SSc2nc(C)cc(C)n2)n1 | ? | 7 | ? | ? | ? | -4%
COc1ccc(CCC(=O)N2CCN(S(=O)(=O)c3ccc(C)cc3)CC2)cc1 | -19% | -22 | -28% | 0% | 9% | -19%
Cc1ccc(F)c(S(=O)(=O)NC(=O)C2(C)CCN2C(=O)c2ccccc2)c1 (stereo not given) | -5% | 31 | -7% | 5% | 28% | /
O=C(COc1ccc2ccc(=O)oc2c1)N1CCN(c2ccc(F)cc2)CC1 | ? | -15 | 23µM* | 5% | -8% | 3%
CC(=O)Nc1ccc(S(=O)(=O)Nc2ccccc2C(=O)N2CCCC2)cc1 | 2% | 12 | -25% | 4% | 14% | 22%
CC(=O)c1c(C)oc2ccc(N(C(=O)c3ccncc3)S(=O)(=O)c3ccccc3)cc12 | -26% | 2 | ? | -13% | -4% | ?
CCOC(=O)COc1ccc(S(=O)(=O)N2CCN(c3ccccc3F)CC2)cc1 | 12% | -2 | 1% | -1% | 1% | 0%
O=C(/C=N/NC(=O)c1ccccc1Br)c1ccccc1 | ? | -6 | ? | -8% | -3% | ?
Cc1nn(Cc2ccc(Cl)cc2Cl)c(C)c1NC(=O)C1C2CCC(O2)C1C(=O)O (stereo not given) | ? | -8 | 15µM* | -27% | -3% | ?
CCOC(=O)C1=C(COC(=O)/C=C/c2ccc(OC)cc2)NC(=O)NC1C (stereo not given) | 9.2µM* | -3 | 21µM* | ? | -30% | ?
C=C(C)C1CC[C@]2(CO)CC[C@@]3(C)[C@H](CCC4[C@@]5(C)CCC(O)C(C)(C)C5CC[C@@]43C)C12 (stereo not given in full) | -5% | / | -19% | / | / | /
Cc1ccc(SC/C(O)=C(\C#N)c2nc3ccccc3s2)cc1 | ? | 0 | ? | 1% | 0% | -1%
C[C@@H]1CN([C@H](C)CO)S(=O)(=O)c2ccc(C#CC3CCCC3)cc2O[C@H]1CN(C)C(=O)Cc1ccccc1 | 5.8µM* | -81* | 5.8µM* | ? | ? | /
Cc1ccc(O)c(C(CC(=O)NC(C)C)c2ccccc2)c1 (stereo not given) | -2% | 0 | -3% | -1% | -1% | 5%
CCOC(=O)c1ccc(N2CCN(C(=O)c3ccccc3)CC2)c(NC(=O)c2ccco2)c1 | -24% | 8 | ? | -4% | -2% | ?
Cc1cc(C)c(N=Cc2c(O)n(-c3nccs3)c(=O)c3ccccc23)c(C)c1 | ? | ? | 16µM* | -3% | 4% | ?
C[C@@H]1CCC(=O)N(CC[C@H](Oc2ccccc2)c2ccccc2)CC1 | ? | -4 | 13µM* | 0% | 13% | -1%
Cc1ccc2c(c1)N(C(=O)CCC(=O)N1CCN(c3cccc(C)c3C)CC1)CCO2 | 16µM* | -8 | 18µM* | -29% | ? | -23%
COc1ccc(-c2nc3sc(CCNC(=O)Cc4ccc(F)cc4)c(C)n3n2)cc1 | 16µM* | / | 16µM* | / | / | /
COC(=O)[C@@]12C[C@@H](CC(=O)NCc3cccs3)C(=O)N(Cc3ccco3)C1=CCC(C)(C)C2 | ? | ? | 18µM* | -1% | -3% | /
COc1ccc(CNC(=O)C(C)N2C(=O)NC(c3ccccc3)(c3ccccc3)C2=O)cc1 (stereo not given) | -12% | ? | 2% | 0% | -10% | -11%
